# Several values for one entry are separate records, joined by “and”; a condition that tells them apart may be missing. Equal values may be shown once. Records with an inconclusive call do not appear. A call without a number means that no potency is given here. Values without a mark were called inactive. Activity calls are given as the source filed them. Calls come from the whole dose curve; as a rule, active = well fitted curve in the direction sought with a large enough effect in the repeat runs; inconclusive = weak or mixed curves; inactive = no such curve, though single readings can be large; an effect the other way counts as inactive or inconclusive.
# How the values were obtained:
# [1] = qHTS RealTime-Glo MT Cell Viability Assay in HEK293 cells - 16 hour (AID 1224872); note: nearly all actives have a fitted effect of over 50% in size; for activity change, negative = cytotoxicity: top concentration of the series differs between compounds
# Procedure, shortened: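 Tox21 10K qHTS, HEK293, 600 cells/well, RealTime-Glo reagent co-dispensed with cells; 5 h preincubation, compound by pintool, 37 C, luminescence at 0–40 h.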
# [2] = qHTS RealTime-Glo MT Cell Viability Assay in HepG2 cells - 8 hour (AID 1224873); note: nearly all actives have a fitted effect of over 55% in size
# Procedure, shortened: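 HepG2 cells (600/well) mixed with RealTime-Glo MT reagent, settled 5 h at 37 C/5% CO2 before compound addition. Nonlytic NanoLuc luminescence from viable-cell prosubstrate reduction read repeatedly during 40 h treatment at 37 C.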
# [3] = qHTS RealTime-Glo MT Cell Viability Assay in HEK293 cells - 40 hour (AID 1224874); conditions: RealTime-Glo luminescence; max response: active compounds read low; note: nearly all actives have a fitted effect of over 50% in size
# Procedure, shortened: (§1)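 600 HEK293 cells per well, dispensed already mixed with RealTime-Glo MT reagents. Compound dosing came 5 h later. The same wells were read for luminescence at 0, 8, 16, 24, 32 and 40 h of exposure at 37 C.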
# [4] = A CellTox Green Cytotoxicity Assay to monitor cytotoxicity in HEK293 cells - 24 hour (AID 1224875); note: nearly all actives have a fitted effect of over 45% in size; for activity change: series mostly up to about 77 µM
# Procedure, shortened: (§2)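 Dead-cell fluorescence measured kinetically: asymmetric cyanine dye, HEK293, 600 cells/well, 5 h settle, 23 nL cpd/DMSO, 37 C, reads 0–40 h every 8 h.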
# [5] = A CellTox Green Cytotoxicity Assay to monitor cytotoxicity in HepG2 cells - 16 hour (AID 1224876); note: nearly all actives have a fitted effect of over 45% in size
# Procedure, shortened: (§3)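 First, HepG2 cells (600/well) mixed with reagent were plated; second, after 5 h at 37 C they received compounds via pintool; third, fluorescence was measured at 0 h through 40 h at 8 h intervals.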
# [6] = qHTS RealTime-Glo MT Cell Viability Assay in HepG2 cells - 32 hour (AID 1224877); note: nearly all actives have a fitted effect of over 55% in size
# Procedure, shortened: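 Cells + NanoLuc/prosubstrate dispensed (600 cells/well) → 5 h at 37 C/5% CO2 → compounds in DMSO transferred → 40 h incubation at 37 C, luminescence read at 0, 8, 16, 24, 32, 40 h.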
# [7] = A CellTox Green Cytotoxicity Assay to monitor cytotoxicity in HepG2 cells - 24 hour (AID 1224878); note: nearly all actives have a fitted effect of over 45% in size
# Procedure, shortened: as §3
# [8] = A CellTox Green Cytotoxicity Assay to monitor cytotoxicity in HepG2 cells - 40 hour (AID 1224879); note: nearly all actives have a fitted effect of over 40% in size
# Procedure, shortened: as §3
# [9] = qHTS RealTime-Glo MT Cell Viability Assay in HEK293 cells - 0 hour (AID 1224880); note: nearly all actives have a fitted effect of over 45% in size; for activity change, negative = cytotoxicity: top concentration of the series differs between compounds
# Procedure, shortened: as §1
# [10] = A CellTox Green Cytotoxicity Assay to monitor cytotoxicity in HEK293 cells - 40 hour (AID 1224871); note: nearly all actives have a fitted effect of over 45% in size
# Procedure, shortened: as §2
# Potency is the fitted concentration of half-maximal effect.
compound,measurement,setting,value
Cc1cc(C(C)(C)C)cc(C)c1CC1=NCCN1,Potency,[1],inactive
same,Potency,[2],inactive
same,max response,[3],-8.22%
same,Potency,[4],inactive
same,Potency,[5],inactive
same,Potency,[6],inactive
same,Potency,[7],inactive
same,Potency,[8],inactive
same,Potency,[9],inactive
Cc1cccc(C(=O)O)c1O,Potency,[1],inactive
same,Potency,[2],inactive
same,max response,[3],6.77%
same,Potency,[4],inactive
same,Potency,[5],inactive
same,Potency,[6],inactive
same,Potency,[7],inactive
same,Potency,[8],inactive
same,Potency,[9],inactive
Cc1cc(C)c(/C=C2\C(=O)Nc3ccccc32)[nH]1,Potency,[1],inactive
same,Potency,[2],inactive
same,max response,[3],-3.94%
same,Potency,[4],10.7 µM (active)
same,Potency,[5],16.9 µM (active)
same,Potency,[6],inactive
same,Potency,[7],19 µM (active)
same,Potency,[8],19 µM (active)
same,Potency,[9],inactive
CC(C)Cn1cnc2c(N)nc3ccccc3c21,cytotoxicity increase,[10],1.7% [at 15.8 µM]
same,"viability change, negative = cytotoxic",[2],-0.187% [at 15.8 µM]
same,activity change,[4],"3.75% [at 15.8 µM, active compounds read high]"
same,cytotoxicity increase,[5],-13.4% [at 15.8 µM]
same,cytotoxicity,[7],-13.9% [at 15.8 µM]
same,cytotoxicity increase,[8],-14.5% [at 15.8 µM]
same,"activity change, negative = cytotoxicity",[9],-0.941% [at 15.8 µM]
Nc1nc(N)nc(-c2cc(Cl)ccc2Cl)n1,Potency,[1],inactive
same,Potency,[2],inactive
same,max response,[3],3.58%
same,Potency,[4],inactive
same,Potency,[5],inactive
same,Potency,[6],inactive
same,Potency,[7],inactive
same,Potency,[8],inactive
same,Potency,[9],inactive
CCC(C)[O-].CCC(C)[O-].CCOC(=O)/C=C(/C)[O-].[Al+3],Potency,[1],inactive
same,Potency,[2],inactive
same,max response,[3],0.788%
same,Potency,[4],inactive
same,Potency,[5],inactive
same,Potency,[6],inactive
same,Potency,[7],inactive
same,Potency,[8],inactive
same,Potency,[9],inactive
CCC(C)n1ncn(-c2ccc(N3CCN(c4ccc(OC[C@H]5CO[C@](Cn6cncn6)(c6ccc(Cl)cc6Cl)O5)cc4)CC3)cc2)c1=O (stereo partly drawn),Potency,[10],inactive
same,Potency,[2],inactive
same,Potency,[4],inactive
same,Potency,[5],inactive
same,Potency,[7],inactive
same,Potency,[8],inactive
same,Potency,[9],inactive
CCCCCCCCCCCCCCCC[N+](C)(C)CC,Potency,[1],21.9 µM (active) and 6.74 µM (active)
same,Potency,[2],55.1 µM (active)
same,Potency,[3],4.38 µM (active) and 3.38 µM (active)
same,Potency,[4],43.8 µM (active) and 23.9 µM (active)
same,Potency,[5],49.1 µM (active) and 23.9 µM (active)
same,Potency,[6],21.9 µM (active) and 21.3 µM (active)
same,Potency,[7],24.6 µM (active) and 21.3 µM (active)
same,Potency,[8],15.5 µM (active) and 19 µM (active)
same,Potency,[9],inactive
O=C(O)[C@H](O)[C@@H](O)[C@H](O[C@@H]1O[C@H](CO)[C@H](O)[C@H](O)[C@H]1O)[C@H](O)CO,Potency,[1],inactive
same,Potency,[2],inactive
same,max response,[3],11.3%
same,Potency,[4],inactive
same,Potency,[5],inactive
same,Potency,[6],inactive
same,Potency,[7],inactive
same,Potency,[8],inactive
same,Potency,[9],inactive
OC[C@H]1O[C@H](O[C@H]2O[C@H](CO)[C@@H](O)[C@H](O)[C@H]2O)[C@H](O)[C@@H](O)[C@@H]1O,Potency,[1],inactive
same,Potency,[2],inactive
same,max response,[3],25.1%
same,Potency,[4],inactive
same,Potency,[5],inactive
same,Potency,[6],inactive
same,Potency,[7],inactive
same,Potency,[8],inactive
same,Potency,[9],inactive
S=C([S-])NCCNC(=S)[S-].S=C([S-])NCCNC(=S)[S-].[Mn+2].[Zn+2],Potency,[10],inactive
same,Potency,[2],inactive
same,Potency,[5],inactive
same,Potency,[6],inactive
same,Potency,[7],inactive
same,Potency,[8],inactive
same,Potency,[9],inactive
[Cl][Pt-2]([Cl])([Cl])[Cl],Potency,[10],inactive
same,Potency,[2],inactive
same,Potency,[4],inactive
same,Potency,[5],inactive
same,Potency,[6],inactive
same,Potency,[7],inactive
same,Potency,[8],inactive
same,Potency,[9],inactive
c1ccc(C(O[C@@H]2CCCN(CCc3ccc4c(c3)OCO4)C2)c2ccccc2)cc1,Potency,[10],inactive
same,Potency,[2],inactive
same,Potency,[5],inactive
same,Potency,[6],inactive
same,Potency,[7],inactive
same,Potency,[9],inactive
CCn1c2ccccc2c2cc([N+](=O)[O-])ccc21,Potency,[10],inactive
same,max response,[3],-23.8%
same,Potency,[4],inactive
same,Potency,[5],inactive
same,Potency,[6],inactive
same,Potency,[7],inactive
same,Potency,[8],inactive
same,Potency,[9],inactive
O=C(Oc1ccccc1)Oc1ccccc1,Potency,[1],inactive
same,Potency,[2],inactive
same,max response,[3],-21%
same,Potency,[4],inactive
same,Potency,[5],inactive
same,Potency,[6],48.8 µM (active)
same,Potency,[7],inactive
same,Potency,[8],inactive
same,Potency,[9],inactive
COC(=O)c1ccccc1OC,Potency,[1],inactive
same,Potency,[2],inactive
same,max response,[3],2.19%
same,Potency,[4],inactive
same,Potency,[5],inactive
same,Potency,[6],inactive
same,Potency,[7],inactive
same,Potency,[8],inactive
same,Potency,[9],inactive
O=C(/C=C/c1ccc(O)c(O)c1)O[C@@H](C(=O)O)[C@@H](OC(=O)/C=C/c1ccc(O)c(O)c1)C(=O)O,Potency,[1],inactive
same,Potency,[2],inactive
same,max response,[3],1.33%
same,Potency,[4],inactive
same,Potency,[5],inactive
same,Potency,[6],inactive
same,Potency,[7],inactive
same,Potency,[8],inactive
same,Potency,[9],inactive
Cc1ccc(C)cc1,Potency,[1],inactive
same,Potency,[2],inactive
same,max response,[3],12.3%
same,Potency,[4],inactive
same,Potency,[5],inactive
same,Potency,[6],inactive
same,Potency,[7],inactive
same,Potency,[8],inactive
same,Potency,[9],inactive
COC(=O)C1=C(C)NC(C)=C(C(=O)OCCN2CCN(C(c3ccccc3)c3ccccc3)CC2)C1c1cccc([N+](=O)[O-])c1 (stereo not drawn),Potency,[10],inactive
same,Potency,[4],inactive
same,Potency,[5],inactive
same,Potency,[7],inactive
same,Potency,[8],inactive
same,Potency,[9],inactive
CCCCC/C=C\C/C=C\CCCCCCCC(=O)O,Potency,[1],inactive
same,Potency,[2],inactive
same,max response,[3],6.43% and 5.51%
same,Potency,[4],inactive
same,Potency,[5],inactive
same,Potency,[6],inactive
same,Potency,[7],inactive
same,Potency,[8],inactive
same,Potency,[9],inactive
C=CC(C)(CCC=C(C)C)OC=O (stereo not drawn),Potency,[1],inactive
same,Potency,[2],inactive
same,max response,[3],5.29%
same,Potency,[4],inactive
same,Potency,[5],inactive
same,Potency,[6],inactive
same,Potency,[7],inactive
same,Potency,[8],inactive
same,Potency,[9],inactive
O=C1CCc2cc(OCCCCc3nnnn3C3CCCCC3)ccc2N1,Potency,[10],inactive
same,Potency,[2],inactive
same,Potency,[5],inactive
same,Potency,[6],inactive
same,Potency,[7],inactive
same,Potency,[8],inactive
same,Potency,[9],inactive
CC[N+](CC)(CC)CCOC(=O)C(C1CCCC1)C1CCCC1,Potency,[10],inactive
same,Potency,[2],inactive
same,Potency,[5],inactive
same,Potency,[7],inactive
same,Potency,[8],inactive
same,Potency,[9],inactive
CCCCCC/C=C\CCCCCCCC(=O)O,Potency,[1],inactive
same,Potency,[2],inactive
same,max response,[3],-4.29%
same,Potency,[4],inactive
same,Potency,[5],inactive
same,Potency,[6],inactive
same,Potency,[7],inactive
same,Potency,[8],inactive
same,Potency,[9],inactive
O=C1CCCCCCCCCCCCCCCO1,Potency,[1],inactive
same,Potency,[2],inactive
same,max response,[3],4%
same,Potency,[4],24.5 µM (active)
same,Potency,[5],43.6 µM (active)
same,Potency,[6],inactive
same,Potency,[7],43.6 µM (active)
same,Potency,[8],43.6 µM (active)
same,Potency,[9],inactive
CCCCCCCC,Potency,[1],inactive
same,Potency,[2],inactive
same,max response,[3],-2.45%
same,Potency,[4],inactive
same,Potency,[5],inactive
same,Potency,[6],inactive
same,Potency,[7],inactive
same,Potency,[8],inactive
same,Potency,[9],inactive
CCCCOC(=O)CO,Potency,[1],inactive
same,Potency,[2],inactive
same,max response,[3],-0.491%
same,Potency,[4],inactive
same,Potency,[5],inactive
same,Potency,[6],inactive
same,Potency,[7],inactive
same,Potency,[8],inactive
same,Potency,[9],inactive
FC(F)(F)c1cccc(Cl)c1,Potency,[1],inactive
same,Potency,[2],inactive
same,max response,[3],-5.72%
same,Potency,[4],inactive
same,Potency,[5],inactive
same,Potency,[6],inactive
same,Potency,[7],inactive
same,Potency,[8],inactive
same,Potency,[9],inactive
CCN(CC)c1ccc2c(-c3ccc(S(=O)(=O)O)cc3S(=O)(=O)[O-])c3ccc(=[N+](CC)CC)cc-3oc2c1,Potency,[1],inactive
same,Potency,[2],inactive
same,max response,[3],-15.9%
same,Potency,[4],inactive
same,Potency,[5],inactive
same,Potency,[6],inactive
same,Potency,[7],inactive
same,Potency,[8],inactive
same,Potency,[9],inactive
O=C1OC2(c3ccc(O)cc3Oc3cc(O)ccc32)c2ccc(N=C=S)cc21,Potency,[10],12.5 µM (active)
same,Potency,[4],17.7 µM (active)
same,Potency,[5],15.8 µM (active)
same,Potency,[7],15.8 µM (active)
same,Potency,[8],15.8 µM (active)
same,Potency,[9],44.4 µM (active)
OC12N=C(c3ccccc3)SC1Cc1cc(Cl)ccc12 (stereo not drawn),Potency,[10],inactive
same,Potency,[2],inactive
same,Potency,[5],inactive
same,Potency,[6],inactive
same,Potency,[9],inactive
